This is one part of a sample in which hits are shown more often than they occur.
RXFP1 antagonist = RXFP1 (human) relaxin receptor antagonism; AID 1259400; HEK293-RXFP1, relaxin-stimulated cAMP HTRF, 30 min; stronger effect = lower value; 350,000 compounds, 0.59% hits; activity change, negative = inhibition, % at 57.5 µM; Q9HBX9;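 active means activity change of -60% or lower, but not beyond a set lower limit; inconclusive means change between -60% and -40%, or beyond the set limit; inactive means change above -40%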
RXFP1 agonist = activates the human relaxin receptor RXFP1; Q9HBX9; Potency, µM (series often up to 57.5 µM), hits mostly activators; HEK293T-RXFP1 cAMP TR-FRET, 30 min; response scale: percent of porcine relaxin response, buffer zero; 370,000 compounds, 0.3% hits; further: nearly all actives have a fitted effect of over 60% in size
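cAMP rise read by TR-FRET after 30 min, 37C compound exposure (up to 58 uM) in RXFP1-transfected HEK293 cells with Ro 20174 present. EC50 from Hill-equation fits, with 29 nM porcine relaxin as 100% and buffer as basal.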
PTHR1 ag = activates the human parathyroid hormone receptor PTHR1. HEK293 GP2 PTHR1 cells, GloSensor cAMP luminescence, 1 h. Potency, µM (titrated, usually from 115 µM), hits mostly activators. 410,000 compounds, 0.075% hits. AID 743266; further: nearly all actives have a fitted effect of over 55% in size
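HEK-293-derived GP2 cells expressing PTHR1 and a GloSensor cAMP reporter, 3,000/well, plated overnight, given luciferin plus IBMX (each 0.5 mM as added) for 1 h at 37 °C, then compound for 1 h at 37 °C. Luminescence was read after 15 min at room temperature.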
GLP1R cytotox = cytotoxicity counter-screen for GLP-1 receptor inverse agonists; AID 624418; Potency, µM (titrated, usually from 38.3 µM), hits mostly inhibitors; HEK293 cAMP-luciferase reporter cells, luminescence, 24 h; 410,000 compounds, 0.13% hits;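 further: loss of luciferase light is scored as toxicity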
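Cells in DMEM/10% Nu serum/1% pen-strep, 1536-well format. Pre-incubated 12 h, dosed with 23 nL compound, incubated a further 24 h. Luciferase detection, 12 min at room temp, luminescence.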
TSHR antag = antagonists of human thyroid stimulating hormone receptor | AID 504810 | TSHR-expressing cells, TSH-stimulated cAMP HTRF, 2 h; stronger effect = lower value | activity change, negative = inhibition, % at 11.5 µM | 330,000 compounds, 0.2% hits | P16473;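 active means activity change below a set negative limit, meaning inhibition stronger than a set level, cut at about -70% in these data; inconclusive means activity change between two set negative limits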
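Freshly harvested TSHR cells receive pin-tooled compound, then EC80 TSH at 4nM final. After 2 hours at 37 deg C, antibody in lysis buffer and cAMP-d2 are added; 30 minutes at ambient temperature precede the HTRF read.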
NPSR antagonist = neuropeptide S receptor (human) antagonism, cAMP. CHO-NPSR cells, cAMP TR-FRET, antagonist mode. Potency, µM (titrated, usually from 38.3 µM), hits mostly inhibitors. 220,000 compounds, 1% hits. AID 1461; further: nearly all actives have a fitted effect of over 50% in size
Numbers stand for hits. Unless noted, the call rests on the fitted dose curve; in most records, active means well fitted curve in the direction sought with a large enough effect; inconclusive means small, poorly fitted or top-dose-only effect, or another doubt; inactive means no such curve, though single readings can be large; an effect the other way counts as inactive or inconclusive.

`C[C@@H]1CCCCO[C@@H](CN(C)S(=O)(=O)c2cn(C)cn2)[C@@H](C)CN([C@H](C)CO)C(=O)c2cc(NC(=O)Nc3ccc(C(F)(F)F)cc3)ccc2O1` gave RXFP1 antagonist inactive, PTHR1 ag inactive and GLP1R cytotox inactive.
Screening CC(C)(C)OC(=O)N[C@@H](Cc1ccccc1)c1nnc(S(=O)(=O)Cc2cccc(F)c2)o1 returned RXFP1 antagonist -119, RXFP1 agonist inactive, PTHR1 ag inactive, GLP1R cytotox inconclusive, TSHR antag inconclusive and NPSR antagonist inconclusive.
For COc1ccc(-c2sc(Nc3cccc4ccccc34)n[n+]2C)c(C)c1C the results were PTHR1 ag inactive and GLP1R cytotox inactive.
Screening CC(C)[C@H](NC(=O)[C@@H]1Cc2ccccc2CN1C(=O)OC(C)(C)C)C(=O)NC1CCCC1 returned RXFP1 antagonist -103, RXFP1 agonist inactive, PTHR1 ag inactive, GLP1R cytotox inactive and TSHR antag inactive.
COc1cc(NCc2ccc3nc(N)nc(N)c3c2C)cc(OC)c1OC was read as RXFP1 antagonist inactive.
For CC(=O)c1ccc(N2CCN(CC(O)COC(c3ccccc3)c3ccccc3C)CC2)cc1 (stereo not drawn) the results were RXFP1 antagonist inactive, RXFP1 agonist inactive, PTHR1 ag inactive, GLP1R cytotox inactive and TSHR antag inactive.
For Cc1cc(C)n(Cc2ccc(C(=O)NCc3ccco3)o2)n1 the results were RXFP1 antagonist inactive, RXFP1 agonist inactive, PTHR1 ag inactive, GLP1R cytotox inactive, TSHR antag inactive and NPSR antagonist inactive.
Screening O=C1Nc2ccccc2/C1=N\N=C\c1ccc(O)c(O)c1 returned RXFP1 antagonist inactive, RXFP1 agonist inactive, PTHR1 ag inactive, GLP1R cytotox 11µM, TSHR antag inactive and NPSR antagonist inactive.
O=c1cc(-c2ccc(O)cc2)oc2cc(O)cc(O)c12 was read as PTHR1 ag inactive, GLP1R cytotox inactive, TSHR antag inactive and NPSR antagonist 25µM.
`CC(C)(C)NCC(=Cc1ccccc1)C(=O)c1ccccc1` gave RXFP1 antagonist inactive, PTHR1 ag inactive and GLP1R cytotox 5µM.
For CCSc1nnc(NC(=O)c2cc(=O)c3cc(C)ccc3o2)s1 the results were RXFP1 antagonist inactive, RXFP1 agonist inactive, PTHR1 ag inactive and GLP1R cytotox inactive.
Screening Cc1nnc(Nc2ccc(S(N)(=O)=O)cc2)c2ccccc12 returned RXFP1 antagonist inactive, RXFP1 agonist 25µM, PTHR1 ag inactive, GLP1R cytotox inactive and TSHR antag inactive.
For CNC(=O)c1c(NC(=O)c2ccco2)sc(C)c1C the results were RXFP1 antagonist -88, RXFP1 agonist inactive, PTHR1 ag inactive, GLP1R cytotox inactive and TSHR antag inactive.
For CCOc1ccc(-c2nc(CCl)cs2)cc1 the results were RXFP1 antagonist inactive, RXFP1 agonist inactive, PTHR1 ag inactive, GLP1R cytotox inactive, TSHR antag inactive and NPSR antagonist inactive.
`C[C@H]1CN=C(Nc2ccccc2)N1CCC1CCCC1` gave RXFP1 agonist inactive, PTHR1 ag inactive, GLP1R cytotox inactive and TSHR antag inactive.
Screening CCCCc1nnc(NC(=O)CCc2ccccc2)s1 returned RXFP1 antagonist inactive, RXFP1 agonist inactive, PTHR1 ag inactive, GLP1R cytotox inactive and TSHR antag inactive.
Cc1cccc(C)c1NC(=O)CSc1nnc(-c2ccco2)c(-c2ccco2)n1 was read as RXFP1 antagonist -68, RXFP1 agonist inactive, PTHR1 ag inactive, GLP1R cytotox inactive, TSHR antag inactive and NPSR antagonist inactive.
For COc1ccc(NC(=O)NCc2cccnc2)c(OC)c1 the results were RXFP1 antagonist inactive, RXFP1 agonist inactive, PTHR1 ag inactive, GLP1R cytotox inactive and TSHR antag inactive.
For C=CCc1cc(Cl)ccc1OCCCNC(C)CC (stereo not drawn) the results were RXFP1 antagonist -62.7, RXFP1 agonist inactive, PTHR1 ag inactive, GLP1R cytotox inactive, TSHR antag inactive and NPSR antagonist inactive.
NNc1nc2ccccc2nc1C(F)(F)F was read as RXFP1 antagonist inactive, RXFP1 agonist inactive, PTHR1 ag inactive, GLP1R cytotox inactive, TSHR antag inactive and NPSR antagonist inactive.
`COC(=O)c1[nH]c2ccc(Br)cc2c1NC(=O)CN1CCN(C2CCCCC2)CC1` gave RXFP1 antagonist -63, RXFP1 agonist inactive, PTHR1 ag inactive, GLP1R cytotox inconclusive, TSHR antag inactive and NPSR antagonist inactive.
Screening CN(Cc1nc2ccccc2[nH]1)C(=O)C1CCC(=O)N(CCc2cccc(F)c2)C1 (stereo not drawn) returned RXFP1 antagonist inactive, RXFP1 agonist inactive, PTHR1 ag inactive, GLP1R cytotox inactive and TSHR antag inactive.
Screening Cc1ccc(CNC(=O)Nc2ccccc2)c(C)c1 returned RXFP1 antagonist inactive, RXFP1 agonist inactive, PTHR1 ag inactive, GLP1R cytotox inconclusive and TSHR antag inactive.
`O=C(CSc1nc(-c2ccc(Cl)cc2)[nH]c(=O)n1)Nc1cccc(Cl)c1` gave RXFP1 antagonist -70, RXFP1 agonist inactive, PTHR1 ag inactive, GLP1R cytotox inactive, TSHR antag inactive and NPSR antagonist inactive.
O=C(CCn1c(=O)c2cccn2c2ccc(F)cc21)NCCc1ccc(Cl)cc1 was read as RXFP1 antagonist inactive, RXFP1 agonist inactive, PTHR1 ag inactive and GLP1R cytotox inactive.
Screening Cc1ccc(C)c(OC(C)C(=O)Nc2ccc(S(=O)(=O)Nc3nccs3)cc2)c1 (stereo not drawn) returned RXFP1 antagonist inactive, RXFP1 agonist inactive, PTHR1 ag inactive, GLP1R cytotox inactive and TSHR antag inactive.
For COc1ccccc1NC(=O)c1cccc(N2C(=O)C3C4C=CC(C4)C3C2=O)c1 (stereo not drawn) the results were RXFP1 antagonist -77, RXFP1 agonist inactive, PTHR1 ag inactive, GLP1R cytotox inactive and TSHR antag inactive.
`Cc1ccc2oc(=O)c3cnn(CC(=O)N(C)c4ccc(F)cc4)c3c2c1` gave RXFP1 agonist inactive, PTHR1 ag inactive and GLP1R cytotox inactive.
Screening CC(C)OC(=O)OCOP(=O)(CO[C@H](C)Cn1cnc2c(N)ncnc21)OCOC(=O)OC(C)C returned RXFP1 antagonist inactive.

Compound activity (PubChem BioAssay)
